The full ranking holds about 9,900 sequences; the median of “r (bound/input frequency ratio)” is about 0.7, and the highest 2% start at about 6.5. Many of the other results were omitted from the sample, so the highest values are more common in it than they were.
B1: ENSMUSG00000058297.476|Spock2 (ssRNA)
RNA: GGGAGUUCUACAGUCCGACGAUCGCUUCGAUAUCCGCAUGCUAGCUGUGUUGGAAAGAGUUCAACCAAAUUACGGCAGCACCACAUCUUGCCGAGCCCUGGAGCUGCCCUACUAAGAGCCUCCUUAGCCCUGGGUGCUGGGAAGGAUGGUGUACGUUGGGGAAGUUUGAGGUUGGAGAGAGUAAAUGUGCCUUGAGAGACCACUCAGAGGUCCCAGGAGGAACGGGGGCGGGGCUUAGCCUGGGAGUUCUGGCAGGAGGCAAAGUUGGUGAGAGUCCUGGGACAUCUUACCCCCAGUGUUCCACUCUUGCGGUCGCACUAGUGUGGAAUUCUCGGGUGUCAAGG
B2: ENSMUSG00000090935.506|Synj2bp|218:224 (ssRNA)
RNA: GGGAGUUCUACAGUCCGACGAUCGCUUCGAUAUCCGCAUGCUAAAGCUCCAUAGAAGGCAAGACGCAUUCCACAUCUUGUCUUGACCAGCAGCACUCUGGAGGCCCAGUGUCUGCUACCCUUCUUGUAUCUGAUGGCAUGGGUAACAGCUCUGCCAUGGGCCUGCUUACUUCUAGUAUUCACCUCAGGGCUUGGAAAUUGGUUUUGAAAGGCUUUUAGACAUAGAAAGUAAAACUAAUGGCAAGGAGGAUAAAACACUGUACACACAUGUAUUGUUGAUCUAAAUAAAAAAUAUCAUUGGUAGCUCUUGCGGUCGCACUAGUGUGGAAUUCUCGGGUGUCAAGG
B3: ENSMUSG00000032194.149|Kank2 (ssRNA)
RNA: GGGAGUUCUACAGUCCGACGAUCGCUUCGAUAUCCGCAUGCUAGCAGAGGAGACUACUUCUAGAAAUACUUUCAGACCUACAGACAAAAAAGAAAAAAGGCCAUUCCGGAGUGACUCCCAGCAUCACAGCCCAGAACCUCCUCCUCAAAGGAGAGUAAACAGAGACUGUGAUACUGACCAAGUACAGGCGCUCGCUAUGAAGCCCAUAUGUUCCUGAUUAAGAGCUGGCUGGCCUCAGAGCACUCCCAGAACUAGCUUAAAGUGACAGGCUUUGCUGAAAUCCAAAGGGACAAAAGAGUAGUUCUCUUGCGGUCGCACUAGUGUGGAAUUCUCGGGUGUCAAGG
B4: ENSMUSG00000022095.203|Fam160b2 (ssRNA)
RNA: GGGAGUUCUACAGUCCGACGAUCGCUUCGAUAUCCGCAUGCUACACAGGUUGCCAGGAGGUGACAUGAAAGAGGAGGAAACUCCAUGACCUCUACAUCCCCCGCAGUCCUCCCAGCGGGGGAGGACUUCUCUGCUGCUCCGAAGAACAUCAUGCACUCCUGUGUGUGUGUGUGAGUGUGUGUGUGUGUGUGUGUGUGUGUGUGUGUGUAUGUGUGUGUAUAUGUGUGUGUGUGUGUGUAUGUGUGUGUGUGUGUGUGAGUGAGUGUGUGUGUGUGUGUGUGUGUGUGAGUGUGUGUGUAUAUGCUCUUGCGGUCGCACUAGUGUGGAAUUCUCGGGUGUCAAGG
B5: ENSMUSG00000022095.204|Fam160b2 (ssRNA)
RNA: GGGAGUUCUACAGUCCGACGAUCGCUUCGAUAUCCGCAUGCUAUUGCCAGGAGGUGACAUGAAAGAGGAGGAAACUCCAUGACCUCUACAUCCCCCGCAGUCCUCCCAGCGGGGGAGGACUUCUCUGCUGCUCCGAAGAACAUCAUGCACUCCUGUGUGUGUGUGUGAGUGUGUGUGUGUGUGUGUGUGUGUGUGUGUGUGUAUGUGUGUGUAUAUGUGUGUGUGUGUGUGUAUGUGUGUGUGUGUGUGUGAGUGAGUGUGUGUGUGUGUGUGUGUGUGUGAGUGUGUGUGUAUAUGUGUGUGCUCUUGCGGUCGCACUAGUGUGGAAUUCUCGGGUGUCAAGG
B6: ENSMUSG00000022095.205|Fam160b2 (ssRNA)
RNA: GGGAGUUCUACAGUCCGACGAUCGCUUCGAUAUCCGCAUGCUAGGAGGUGACAUGAAAGAGGAGGAAACUCCAUGACCUCUACAUCCCCCGCAGUCCUCCCAGCGGGGGAGGACUUCUCUGCUGCUCCGAAGAACAUCAUGCACUCCUGUGUGUGUGUGUGAGUGUGUGUGUGUGUGUGUGUGUGUGUGUGUGUGUAUGUGUGUGUAUAUGUGUGUGUGUGUGUGUAUGUGUGUGUGUGUGUGUGAGUGAGUGUGUGUGUGUGUGUGUGUGUGUGAGUGUGUGUGUAUAUGUGUGUGUGUGUGCUCUUGCGGUCGCACUAGUGUGGAAUUCUCGGGUGUCAAGG
B7: ENSMUSG00000022095.206|Fam160b2 (ssRNA)
RNA: GGGAGUUCUACAGUCCGACGAUCGCUUCGAUAUCCGCAUGCUAGACAUGAAAGAGGAGGAAACUCCAUGACCUCUACAUCCCCCGCAGUCCUCCCAGCGGGGGAGGACUUCUCUGCUGCUCCGAAGAACAUCAUGCACUCCUGUGUGUGUGUGUGAGUGUGUGUGUGUGUGUGUGUGUGUGUGUGUGUGUAUGUGUGUGUAUAUGUGUGUGUGUGUGUGUAUGUGUGUGUGUGUGUGUGAGUGAGUGUGUGUGUGUGUGUGUGUGUGUGAGUGUGUGUGUAUAUGUGUGUGUGUGUGUGAGAGCUCUUGCGGUCGCACUAGUGUGGAAUUCUCGGGUGUCAAGG
B8: ENSMUSG00000042529.429|Kcnj12|20:25;182:186 (ssRNA)
RNA: GGGAGUUCUACAGUCCGACGAUCGCUUCGAUAUCCGCAUGCUAAUGUCAGUGGCUUGGGUGCACACACGAGAGAGAGAGAGAGAGAGAGAGAGAGAGAGAGAGAGAGAGAGAGAGAGAGCUGCACAGGAUGAAGCAGCUGCCCUGAGCCCAUCUGGUGCUGUGCACCUGGUCCUUGUCCAGCCGAGGGCCUGGGGGCAGAAGAACACACCAUAGGGAGGCCCUUCAUACGGUGUCUGCCCUAUGUGAGGUCAUAGAAUGUUAAAUCUAUUUUAAACGGUGAAACUGGAGAAUUUUCAUGUUAUCUCUUGCGGUCGCACUAGUGUGGAAUUCUCGGGUGUCAAGG

Molecular target: TDP-43 (Homo sapiens, UniProt Q13148 1-414)
Test: RNA Bind-n-Seq with designed 260-mer pool; 25 mM Tris-HCl, 150 mM KCl, 3 mM MgCl2, BSA (printed 500 mg/mL), 20 units/mL SUPERase IN; pH not stated; 500 nM RNA pool, 1 h, 4 C; TDP-43 5, 50, 500 nM; high values mean tight binding
Details: protein: recombinant; tags: SBP (GST cleaved off with PreScission; pGEX-GST-SBP)
Method in brief: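 Streptavidin beads captured recombinant SBP-tagged TDP-43 at 5, 50 or 500 nM, and the beads were incubated for 1 h at 4 °C with 500 nM of an in vitro-transcribed pool of 260-nt 3′ UTR oligos in 25 mM Tris-HCl, 150 mM KCl, 3 mM MgCl2, BSA and SUPERase IN. After washing, bound RNA was eluted with biotin, reverse transcribed, PCR-amplified and sequenced. Binding is reported as R, the mapped-read-normalized abundance of each oligo in the bound sample divided by its abundance in the input. Two independent protein batches served as duplicates.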

Chain of TDP-43 (Q13148 whole entry): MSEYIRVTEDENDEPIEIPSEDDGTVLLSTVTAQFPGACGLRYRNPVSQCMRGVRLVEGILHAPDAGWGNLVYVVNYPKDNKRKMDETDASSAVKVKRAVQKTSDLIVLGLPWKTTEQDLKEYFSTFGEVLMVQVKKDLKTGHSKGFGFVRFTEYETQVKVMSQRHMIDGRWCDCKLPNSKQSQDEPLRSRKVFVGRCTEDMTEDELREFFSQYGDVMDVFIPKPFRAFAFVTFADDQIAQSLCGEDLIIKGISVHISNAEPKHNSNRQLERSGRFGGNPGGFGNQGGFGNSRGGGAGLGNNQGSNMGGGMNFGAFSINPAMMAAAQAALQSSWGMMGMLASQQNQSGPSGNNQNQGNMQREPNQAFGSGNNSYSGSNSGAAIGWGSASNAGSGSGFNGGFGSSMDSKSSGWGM

Binder	binding signal
B1	3.44 R (bound/input frequency ratio)
B2	0.236 R (bound/input frequency ratio)
B3	0.573 R (bound/input frequency ratio)
B4	8.18 R (bound/input frequency ratio)
B5	7.95 R (bound/input frequency ratio)
B6	7.87 R (bound/input frequency ratio)
B7	3.86 R (bound/input frequency ratio)
B8	5.54 R (bound/input frequency ratio)

Source: paper PMC12864922, “TDP-43 directly inhibits mRNA accumulation in neurites through modulation of mRNA stability”
